Measurements: PubChem BioAssay
Calls of active or inactive are those of the source.

What was measured:
[1] = optical density shifts of acrAB sulA E. coli – strain DRC41, OD650, 48 h, E. coli filamentation inducer project, primary screen (AID 1152); details: higher = more signal, called active from +8 up or from −8 down;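 further: E. coli MC1000 strain DRC41 lacking acrAB efflux pump and sulA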
[2] = probe aLefty1 binding on compound microarray – biochemical, small-molecule microarray, 635/667 nm fluorescence, primary screen (AID 1153); details: higher = more signal;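 further: score merges spot fluorescence with signal-to-noise ratio from the scanned slide images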
[3] = plasmodial surface anion channel blockers, osmotic lysis – cell-based, P. falciparum Indochina, OD700, 1 h, primary screen (AID 1154); details: P. falciparum Indochina infected RBC osmotic lysis, higher = more signal, called active from +8 up or from −8 down
[4] = plasmodial surface anion channel blockers, osmotic lysis – cell-based, P. falciparum Indochina, OD700, 2 h, primary screen (AID 1155);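 further: lysis reports solute entry through the parasite surface anion channel PSAC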; details: P. falciparum Indochina infected erythrocytes, higher = more signal, called active from +8 up or from −8 down
[5] = changes in parasitized red cell lysis, either direction – P. falciparum Indochina, OD700, 3 h, PSAC antagonist project, primary screen (AID 1156); details: P. falciparum-infected erythrocytes, osmotic lysis, higher = more signal, called active from +8 up or from −8 down
[6] = plasmodial surface anion channel blockers, osmotic lysis – cell-based, P. falciparum Indochina, OD700, 18 h, primary screen (AID 1157); details: P. falciparum Indochina infected erythrocytes, osmotic lysis OD700, 18 h; higher = more signal, called active from +8 up or from −8 down
[7] = S6 kinase pathway phospho-S6 level changes – cell-based, A549, cytoblot, luminescence, serum-stimulated, primary screen (AID 1158); details: 5 h, higher = more signal;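 further: serum-stimulated A549 lung adenocarcinoma cells; signal is phosphorylated S6 detected by cytoblot immunostaining with HRP secondary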
[8] = molecular target: NADPH oxidase 2 (Homo sapiens) (UniProt P04839); test: compounds shifting NOX2 Amplex Red fluorescence – cell-based, HEK293-NOX2, PMA-stimulated, NOX inhibitor project, primary screen (AID 1159); details: 45 min, higher = more signal, called active from +8 up or from −8 down; further: test concentration not given here
Chain of NADPH oxidase 2 (Homo sapiens) (P04839 whole entry, looked up): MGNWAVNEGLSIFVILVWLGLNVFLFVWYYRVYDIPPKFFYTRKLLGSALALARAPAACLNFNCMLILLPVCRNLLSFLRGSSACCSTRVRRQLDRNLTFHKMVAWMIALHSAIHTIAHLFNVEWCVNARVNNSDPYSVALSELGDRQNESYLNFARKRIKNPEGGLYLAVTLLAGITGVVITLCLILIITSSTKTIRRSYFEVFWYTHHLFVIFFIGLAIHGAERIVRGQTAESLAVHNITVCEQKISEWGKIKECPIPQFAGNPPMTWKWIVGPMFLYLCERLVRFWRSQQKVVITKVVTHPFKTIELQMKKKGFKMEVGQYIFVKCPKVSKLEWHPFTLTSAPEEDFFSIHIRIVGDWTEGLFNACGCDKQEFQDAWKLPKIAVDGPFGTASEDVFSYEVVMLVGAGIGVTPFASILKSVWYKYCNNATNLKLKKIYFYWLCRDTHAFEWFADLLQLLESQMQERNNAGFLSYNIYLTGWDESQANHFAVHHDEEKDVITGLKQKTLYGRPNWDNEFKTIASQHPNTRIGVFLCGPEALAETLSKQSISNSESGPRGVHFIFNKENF

[9] = molecular target: NADPH oxidase 4 (Homo sapiens) (UniProt Q9NPH5); test: compounds shifting NOX4 Amplex Red fluorescence – cell-based, HEK293-NOX4, tetracycline-induced, NOX inhibitor project, primary screen (AID 1160); details: HEK293-NOX4, Amplex Red H2O2 fluorescence, 45 min; higher = more signal, called active from +8 up or from −8 down
Chain of NADPH oxidase 4 (Homo sapiens) (Q9NPH5 whole entry, looked up): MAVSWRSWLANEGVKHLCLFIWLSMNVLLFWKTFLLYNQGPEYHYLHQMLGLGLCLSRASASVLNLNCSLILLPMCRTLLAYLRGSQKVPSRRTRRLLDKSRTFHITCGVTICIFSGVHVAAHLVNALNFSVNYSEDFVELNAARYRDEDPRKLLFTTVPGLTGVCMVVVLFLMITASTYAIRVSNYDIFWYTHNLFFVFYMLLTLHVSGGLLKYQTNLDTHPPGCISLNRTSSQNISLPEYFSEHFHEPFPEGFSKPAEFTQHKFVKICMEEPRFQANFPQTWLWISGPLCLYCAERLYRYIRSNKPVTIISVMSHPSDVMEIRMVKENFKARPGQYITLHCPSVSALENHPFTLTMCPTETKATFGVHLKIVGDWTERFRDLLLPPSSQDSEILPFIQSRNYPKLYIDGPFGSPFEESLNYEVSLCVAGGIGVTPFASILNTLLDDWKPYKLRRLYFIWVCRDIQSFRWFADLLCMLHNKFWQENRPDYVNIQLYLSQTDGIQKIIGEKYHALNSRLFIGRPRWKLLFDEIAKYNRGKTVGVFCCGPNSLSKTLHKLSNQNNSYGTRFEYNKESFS

[10] = molecular target: NADPH oxidase 5 (Homo sapiens) (UniProt Q96PH1); test: compounds shifting NOX5 Amplex Red fluorescence – cell-based, HEK293-NOX5, NOX inhibitor project, primary screen (AID 1161); details: HEK293-NOX5, ionomycin, 45 min, higher = more signal
Chain of NADPH oxidase 5 (Homo sapiens) (Q96PH1 whole entry, looked up): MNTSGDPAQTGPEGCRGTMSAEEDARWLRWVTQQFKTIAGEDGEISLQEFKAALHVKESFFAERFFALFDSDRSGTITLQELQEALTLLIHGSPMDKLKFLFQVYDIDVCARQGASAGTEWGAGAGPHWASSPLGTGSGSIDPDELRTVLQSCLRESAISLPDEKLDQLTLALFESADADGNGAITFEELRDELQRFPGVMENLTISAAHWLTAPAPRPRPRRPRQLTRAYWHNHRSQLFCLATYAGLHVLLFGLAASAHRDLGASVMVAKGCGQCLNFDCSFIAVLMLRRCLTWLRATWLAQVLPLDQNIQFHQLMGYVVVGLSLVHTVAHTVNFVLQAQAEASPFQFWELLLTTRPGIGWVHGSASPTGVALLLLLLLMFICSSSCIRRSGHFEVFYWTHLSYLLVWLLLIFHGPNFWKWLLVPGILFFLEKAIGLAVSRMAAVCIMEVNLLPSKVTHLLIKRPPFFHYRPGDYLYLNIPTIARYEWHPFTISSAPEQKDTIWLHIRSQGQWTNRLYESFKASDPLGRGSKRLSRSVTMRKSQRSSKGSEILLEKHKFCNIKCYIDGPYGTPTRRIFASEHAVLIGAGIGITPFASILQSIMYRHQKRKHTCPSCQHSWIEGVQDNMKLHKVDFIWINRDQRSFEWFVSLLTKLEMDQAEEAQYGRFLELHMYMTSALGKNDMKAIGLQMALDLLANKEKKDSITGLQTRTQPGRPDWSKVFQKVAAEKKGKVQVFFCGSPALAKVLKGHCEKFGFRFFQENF

[11] = compound effects on lung adenocarcinoma cell viability – A549, calcein-AM fluorescence, 48 h, basal, profiling panel (AID 1162); details: higher = more signal; further: test concentration not given here
[12] = compound effects on differentiated 3T3-L1 adipocyte viability – cell-based, 3T3-L1 adipocytes, calcein-AM fluorescence, 48 h, basal, profiling panel (AID 1163); details: 3T3-L1 adipocytes viability, higher = more signal; further: test concentration not given here
[13] = compound effects on hepatocellular carcinoma cell viability – HepG2, calcein-AM fluorescence, 48 h, basal, profiling panel (AID 1164); details: higher = more signal; further: test concentration not given here
[14] = compound effects on multiple myeloma cell viability – MM1S, calcein-AM fluorescence, 48 h, basal, profiling panel (AID 1165); details: higher = more signal;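 further: viability of MM1S multiple myeloma cells under basal unstimulated conditions; test concentration not given here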
[15] = calcein-AM signal in unstimulated myeloma cells – cell-based, calcein-AM fluorescence, 48 h, PK04 Diversity Set, profiling panel (AID 1166); details: RPMI8226 myeloma viability, higher = more signal;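 further: cells grown under basal conditions without added stimulus; test concentration not given here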
[16] = JC-1 mitochondrial signal, unstimulated HepG2 cells – cell-based, JC-1 fluorescence, 24 h, 100 nL compound, profiling panel (AID 1167); details: HepG2 mitochondrial potential, higher = more signal; further: test concentration not given here
[17] = JC-1 mitochondrial signal, unstimulated adipocytes – cell-based, JC-1 fluorescence, 3T3-L1 adipocytes, 24 h, 100 nL compound, profiling panel (AID 1168); details: JC-1 mitochondrial fluorescence, higher = more signal, called active from +8 up or from −8 down; further: test concentration not given here
[18] = JC-1 mitochondrial signal, unstimulated myeloma cells – cell-based, JC-1 fluorescence, RPMI8226, 24 h, 100 nL compound, profiling panel (AID 1169); details: JC-1 mitochondrial potential fluorescence, higher = more signal; further: test concentration not given here
[19] = JC-1 mitochondrial signal, unstimulated MM1S myeloma – cell-based, JC-1 fluorescence, 24 h, 100 nL compound, profiling panel (AID 1170); details: MM1S mitochondrial potential, higher = more signal; further: test concentration not given here
[20] = resazurin metabolic signal in A549 cells – cell-based, resazurin fluorescence, 24 h, PK04 Diversity Set, profiling panel (AID 1171); details: A549 viability, higher = more signal, called active from +8 up or from −8 down; further: test concentration not given here

Structure (SMILES)	z-score [1]	composite z-score [2]	z-score [3]	z-score [4]	z-score [5]	z-score [6]	z-score [7]	z-score [8]	z-score [9]	z-score [10]	z-score [11]	z-score [12]	z-score [13]	z-score [14]	z-score [15]	z-score [16]	z-score [17]	z-score [18]	z-score [19]	z-score [20]
COC(=O)[C@H](C)NC(=O)CCC1CC(OC(=O)NCc2ccc3c(c2)OCO3)CC2(CCCC(COC(=O)NCCCN3CCCC3=O)O2)O1 (stereo not given in full)	-0.37 (inactive)	0.0326	-0.881 (inactive)	0.136 (inactive)	-0.257 (inactive)	-0.169 (inactive)	0.0031	1.1 (inactive)	-1.51 (inactive)	-1.74	-0.516	-0.232	-1.09	-0.375	-0.322	-0.815	-0.019 (inactive)	-0.838	0.224	0.468 (inactive)
COCC#Cc1ccc([C@@H]2N[C@H](C(=O)O)CC[C@H]2C)cc1	-0.0799 (inactive)	-0.194	-0.398 (inactive)	-0.478 (inactive)	-0.571 (inactive)	-0.867 (inactive)	2.16	-2.01 (inactive)	0.301 (inactive)	0.723	0.681	-0.269	0.654	0.391	1.14	0.816	0.727 (inactive)	-0.859	0.839	-0.488 (inactive)
CC(=O)OC[C@H]1O[C@@H](ON=C2[C@H]3CCn4c(=O)n(-c5ccccc5)c(=O)n4[C@H]3[C@H](O)[C@@H]3O[C@H]23)[C@H](OC(C)=O)[C@@H](OC(C)=O)[C@@H]1OC(C)=O	-0.132 (inactive)	0.106	0.597 (inactive)	0.454 (inactive)	-0.258 (inactive)	0.465 (inactive)	-0.862	-0.186 (inactive)	-0.47 (inactive)	0.187	-0.0311	-1.14	0.707	-0.0928	-0.105	-0.506	-0.0849 (inactive)	-0.0535	-0.64	-0.713 (inactive)
O=C(NN=C1C[C@@H](O)[C@@H](O)[C@@H]2[C@@H]3C(=O)N(c4ccc(F)cc4F)C(=O)[C@@H]3CC[C@H]12)OCc1ccccc1	0.342 (inactive)	0.207	10.1 (active)	1.29 (inactive)	0.497 (inactive)	0.6 (inactive)	-0.262	0.317 (inactive)	1.33 (inactive)	0.866	-0.299	-0.198	-1.39	-0.46	0.707	0.344	0.533 (inactive)	0.0563	-0.741	1.88 (inactive)
CC(C)[C@H](NC(=O)OC(C)(C)C)[C@@H](O)CC(=O)C(C)(C)C	0.14 (inactive)	-0.267	-0.0522 (inactive)	0.0094 (inactive)	0.155 (inactive)	0.126 (inactive)	0.372	2.2 (inactive)	0.34 (inactive)	0.195	-0.0305	-1.02	0.483	0.514	-0.0779	0.136	-0.148 (inactive)	-0.988	-1.13	-0.242 (inactive)
CC(C)=NOC(C)CN1CCCCc2nc(C)c(C)cc21 (stereo not given)	-0.866 (inactive)	-0.145	-0.147 (inactive)	-0.16 (inactive)	-0.565 (inactive)	0.195 (inactive)	-0.618	-0.0962 (inactive)	-0.278 (inactive)	-0.417	0.0529	-0.047	-0.018	-0.3	-0.637	-0.792	-0.78 (inactive)	-0.633	0.354	-0.585 (inactive)
CC(CCN1CCCc2nc(C)c(C)cc21)=NOC[C@@H](O)COCc1ccco1	0.768 (inactive)	1.95	3.52 (inactive)	0.281 (inactive)	0.453 (inactive)	0.22 (inactive)	-0.815	-0.869 (inactive)	-0.583 (inactive)	-0.144	0.604	0.827	-0.496	-1.31	-0.441	-1.46	-0.126 (inactive)	0.0583	-0.0723	0.287 (inactive)
Cc1cc2c(nc1C)CCCCN2CC(O)CN1CCCc2nc(-c3ccc(Br)cc3)ccc21 (stereo not given)	0.453 (inactive)	0.345	4.88 (inactive)	0.0477 (inactive)	0.0577 (inactive)	0.148 (inactive)	0.75	1.88 (inactive)	0.175 (inactive)	0.616	1.54	-0.829	1.62	0.322	-0.697	-0.814	-0.16 (inactive)	0.357	-0.536	-0.379 (inactive)
O=C1C=C[C@@H](O)[C@@H]2[C@@H]3C(=O)N(Cc4ccc5c(c4)OCO5)C(=O)[C@@H]3CC[C@@H]12	0.038 (inactive)	-0.0061	1.26 (inactive)	-0.0262 (inactive)	-0.556 (inactive)	0.379 (inactive)	0.182	1.41 (inactive)	-1.55 (inactive)	-0.372	-0.0516	0.493	0.0311	-0.186	0.0706	-0.214	-0.0146 (inactive)	0.0398	0.652	-0.701 (inactive)
